Assay results published in PubChem BioAssay AID1159580 (chemical genetic matrix, 2015).
Among all 5,500 compounds or so, about 2,000 (36%) were called active. Another 18% or so got no clear call; they are omitted. No stated cut-off is given here; in the data, active means normalized growth mostly below about 0.91 (no sharp cut-off); inconclusive means no clear call, values can overlap the other calls; inactive means mostly above about 0.92. This is one part of the list.

Assay: chemical genetic growth profiling, strain panel (AID 1159580);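 further: tested at 20 µM; growth read once vehicle control cultures reached saturation at 30 °C; 1 = growth at the plate median or of vehicle wells; lower values mean less growth of the strain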
Conditions: S. cerevisiae deletion strains, growth OD

Measured: normalized growth

CC(=O)OC1CC23CC24CCC(OC2OCC(O)C(O)C2O)C(C)(C)C4CCC3C2(C)CC3OC4(CC(C)C3C12C)OC(O)C1(C)OC41 (stereo unspecified)
inactive: locus YAL021C, strain ccr4, active compounds read low 0.995 | locus YAL026C, strain drs2, active compounds read low 1.01 | locus YAL030W, strain snc1, active compounds read low 1 | locus YBL061C, strain skt5, active compounds read low 1.01 | locus YBR009C, strain hhf1, active compounds read low 0.988 | locus YBR023C, strain chs3, active compounds read low 1 | locus YBR171W, strain sec66, active compounds read low 1.02 | locus YBR231C, strain swc5, active compounds read low 1.03 | locus YBR279W, strain paf1, active compounds read low 1 | locus YCL011C, strain gbp2, active compounds read low 1.01 | locus YCL016C, strain dcc1, active compounds read low 0.998 | locus YCL069W, strain vba3, active compounds read low 1.01 | locus YCR088W, strain abp1, active compounds read low 1.01 | locus YDL005C, strain med2, active compounds read low 1.02 | locus YDL040C, strain nat1, active compounds read low 1 | locus YDR001C, strain nth1, active compounds read low 1 | locus YDR069C, strain doa4, active compounds read low 1.01 | locus YDR137W, strain rgp1, active compounds read low 0.99 | locus YDR159W, strain sac3, active compounds read low 1.04 | locus YDR195W, strain ref2 1 | locus YDR297W, strain sur2, active compounds read low 1.01 | locus YDR334W, strain swr1, active compounds read low 1.01 | locus YDR335W, strain msn5, active compounds read low 1.01 | locus YDR392W, strain spt3, active compounds read low 0.936 | locus YEL003W, strain gim4, active compounds read low 1.01 | locus YEL037C, strain rad23, active compounds read low 1 | locus YEL061C, strain CIN8 (second series), active compounds read low 1.01 | locus YER015W, strain faa2, active compounds read low 1.02 | locus YER016W, strain bim1, active compounds read low 1.01 | locus YER111C, strain swi4, active compounds read low 0.999 | locus YER155C, strain BEM2 (second series), active compounds read low 1.07 | locus YFR010W, strain ubp6, active compounds read low 1.03 | locus YGL167C, strain pmr1, active compounds read low 0.996 | locus YGL173C, strain kem1, active compounds read low 1.01 | locus YGL227W, strain vid30, active compounds read low 1.01 | locus YGL240W, strain doc1, active compounds read low 1.04 | locus YGL253W, strain hxk2, active compounds read low 1 | locus YHR013C, strain ard1, active compounds read low 0.998 | locus YHR027C, strain rpn1, active compounds read low 1 | locus YHR142W, strain chs7, active compounds read low 0.978 | locus YJL092W, strain hpr5, active compounds read low 1.02 | locus YJL095W, strain BCK1 (second series), active compounds read low 1.01 | locus YJL115W, strain asf1, active compounds read low 1.01 | locus YJL129C, strain trk1, active compounds read low 1 | locus YJL154C, strain vps35, active compounds read low 1.01 | locus YJL164C, strain tpk1, active compounds read low 0.972 | locus YJL166W, strain qcr8, active compounds read low 1.01 | locus YJL187C, strain SWE1, active compounds read low 0.996 | locus YKL160W, strain elf1, active compounds read low 0.998 | locus YKR026C, strain gcn3, active compounds read low 1.01 | locus YKR091W, strain srl3, active compounds read low 1 | locus YLL001W, strain dnm1, active compounds read low 1.01 | locus YLL026W, active compounds read low 1.02 | locus YLL041C, strain sdh2, active compounds read low 0.997 | locus YLR027C, strain aat2, active compounds read low 0.997 | locus YLR221C, strain rsa3, active compounds read low 1.04 | locus YLR258W, strain gsy2, active compounds read low 1 | locus YLR262C, strain YPT6 (second series), active compounds read low 1.02 | locus YLR320W, strain mms22, active compounds read low 1.04 | locus YLR342W, strain FKS1, active compounds read low 1 | locus YLR357W, strain rsc2, active compounds read low 1.05 | locus YLR370C, strain arc18, active compounds read low 1.01 | locus YLR384C, strain iki3, active compounds read low 0.998 | locus YML120C, strain ndi1, active compounds read low 0.98 | locus YMR058W, strain fet3, active compounds read low 1.03 | locus YMR125W, strain sto1, active compounds read low 0.985 | locus YMR129W, active compounds read low 1 | locus YMR205C, strain PFK2, active compounds read low 0.994 | locus YMR231W, strain pep5, active compounds read low 1.01 | locus YNL071W, strain lat1, active compounds read low 0.999 | locus YNL209W, strain ssb2, active compounds read low 0.987 | locus YNL248C, strain rpa49, active compounds read low 1.07 | locus YNL322C, strain KRE1 (second series), active compounds read low 1.01 | locus YNR049C, strain mso1, active compounds read low 1.02 | locus YOR001W, strain rrp6, active compounds read low 1.04 | locus YOR070C, strain gyp1, active compounds read low 1.02 | locus YOR080W, strain dia2, active compounds read low 1 | locus YOR083W, strain WHI5, active compounds read low 0.993 | locus YOR106W, strain vam3, active compounds read low 0.975 | locus YOR265W, strain rbl2, active compounds read low 1 | locus YOR270C, strain vph1, active compounds read low 0.906 | locus YOR290C, strain snf2, active compounds read low 0.959 | locus YPL051W, strain arl3, active compounds read low 1.03 | locus YPL078C, strain atp4, active compounds read low 0.963 | locus YPL106C, strain sse1, active compounds read low 1.02 | locus YPL240C, strain hsp82, active compounds read low 1.02
